The supplement of paper PMC9588786
± gives the standard deviation of the averaged measurements.

These compounds were tested on HT-1080 (assay: relative cell viability with RSL3 co-treatment (fraction of control); higher = stronger protection from RSL3-induced ferroptosis (higher viability)). Settings: 10 µM.
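Further: viability read as CCK-8 absorbance at 450 nm in cells co-exposed to the GPX4 inhibitor RSL3, relative to a 0.01% DMSO vehicle control.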

SMILES	relative cell viability
CC(C)(C)c1cc(C=C(C#N)C#N)cc(Br)c1O	0.473 ± 0.015
COc1ccc2c(c1)/C(=C/c1cnc[nH]1)C(=O)N2	0.797 ± 0.011
CC(C)(C)c1cc(C=C(C#N)C#N)cc(C(C)(C)C)c1O [Tyrphostin 9]	0.413 ± 0.021
O=c1[nH]c2ccc(Cl)cc2c(N[C@@H]2CN3CCC2CC3)c1-c1nc2ccccc2[nH]1	0.63 ± 0.046
Cn1cc(C2=C(c3cn(C4CCN(Cc5ccccn5)CC4)c4ccccc34)C(=O)NC2=O)c2ccccc21	0.807 ± 0.061
CCN1CCN(C(=O)Cc2ccc(Nc3ncc(F)c(Nc4ccc(C(=O)Nc5ccccc5Cl)cc4)n3)cc2)CC1 [Aurora A Inhibitor I]	0.473 ± 0.13
COc1ccc(N(C(=O)Oc2c(C)cccc2C)c2ccnc(Nc3ccc(N4CCN(C)CC4)cc3)n2)c(OC)c1	0.8133 ± 0.0058
C/C(O)=C(\C#N)C(=O)Nc1cc(Br)ccc1Br	0.54 ± 0.085
Cc1ccccc1-n1c(Cn2ncc3c(N)ncnc32)nc2cccc(C)c2c1=O	0.727 ± 0.049
